From PubChem BioAssay AID504852 (Southern Research Specialized Biocontainment Screening …, 2011) come the findings set out here.

Molecules are shown by their SMILES. Results with a measured potency or affinity are listed apart. The source made the active and inactive calls. How the calls were made is not given here.

This assay in a line: THP-1 cell cytotoxicity, dose response, cytotoxicity control, set 3 (AID 504852). To be noted: THP-1 cell viability, cytotoxicity CC50; series mostly up to 100 µM.

For the compound `O=C(CSc1nc2ccccc2c(=O)[nH]1)NC1CCCC1`, the result was inactive.

Turning to `CCC(Sc1nc2c(c(=O)[nH]1)CCC2)C(=O)Nc1cccc(OC)c1` (stereo unspecified), the outcome was inactive.

As for `COc1ccc(NC(=O)CSc2nc3ccccc3c(=O)[nH]2)cc1`, the result was inactive.

In the case of `CN(C)C(=O)CSc1nc2ccccc2c(=O)[nH]1`, the outcome was inactive.

`Cc1cc(=O)[nH]c(=S)[nH]1`: the result was inactive.

Take `COc1cccc(NC(=O)CSc2nc3c(c(=O)[nH]2)CCC3)c1`: the call was inactive.

In the case of `Cn1c(SCC(=O)NC2CCCCC2)nc2ccccc2c1=O`, the result was inactive.

With `Cc1ccc(NC(=O)CSc2nc3ccccc3c(=O)[nH]2)cc1Cl`, the compound was classed as inactive.

With `CCSc1nc(C)c(C)c(=O)[nH]1`, the call was inactive.

Take `Cc1cnc(SCC(=O)NC2CCCCC2)[nH]c1=O`: the result was inactive.

Take `O=c1[nH]c(=S)[nH]c2ccccc12`: the compound was classed as inactive.

As for `O=C(CSc1nccc(=O)[nH]1)NC1CCCCC1`, the call was inactive.

In the case of `Cc1cc(=O)[nH]c(SCC(=O)NC2CCCCC2)n1`, the compound was classed as inactive.

As for `NC(=O)CSc1nc2ccccc2c(=O)[nH]1`, the compound was called inactive.

On to `CC(C)CCNC(=O)CSc1nc2c(c(=O)[nH]1)CCC2`, for which the compound was called inactive.

For the compound `Cc1c[nH]c(=S)[nH]c1=O`, the call was inactive.

For the compound `Cc1nc(SCc2ccccc2Cl)[nH]c(=O)c1C`, the result was inactive.

In the case of `Nc1cc(=O)[nH]c(SCC(=O)NC2CCCCC2)n1`, the result was inactive.

Regarding `CN1CCC(NC(=O)CSc2nc3ccccc3c(=O)[nH]2)CC1`, the compound was called inactive.

As to `O=c1[nH]c(SCc2ccccc2Cl)nc2c1CCCC2`, the call was inactive.

For `CCOC(=O)CSc1nc(C)c(C)c(=O)[nH]1`, the compound was classed as inactive.

Take `CC(C)NC(=O)CSc1nc2ccccc2c(=O)[nH]1`: the outcome was inactive.

With `CCC(Sc1nc2ccccc2c(=O)[nH]1)C(=O)Nc1cccc(OC)c1` (stereo unspecified), the outcome was inactive.

Take `O=C(CSc1nc2c(c(=O)[nH]1)CCC2)NC1CCCCC1`: the compound was called inactive.

Regarding `Cc1nc(SCC(=O)NCCC(C)C)[nH]c(=O)c1C`, the call was inactive.

Regarding `Cc1nc(SCC(=O)NC2CCCC2)[nH]c(=O)c1C`, the call was inactive.

`O=C(CSc1nc2ccccc2c(=O)[nH]1)NC1CCCCC1`: the call was inactive.

As for `Cc1nc(SCC(N)=O)[nH]c(=O)c1C`, the outcome was inactive.

On to `Cc1[nH]c(=S)[nH]c(=O)c1C`, for which the compound was called inactive.

For `O=C(CSc1ncccn1)NC1CCCCC1`, the compound was classed as inactive.

On to `O=C(CSc1nc2ccccc2c(=O)[nH]1)N1CCOCC1`, for which the outcome was inactive.
